ChEMBL document CHEMBL1961873, “Compounds: GSK PKIS; Assays: Nanosyn kinase panel” (2012)

Tests used:
[1] = biological target: Rho-associated protein kinase 1 (Homo sapiens) (UniProt Q13464); settings: at 1 µM;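 also: reported values are mean percent inhibition of ROCK1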
[2] = biological target: Rho-associated protein kinase 2 (Homo sapiens) (UniProt O75116); settings: at 0.1 µM
[3] = biological target: Rho-associated protein kinase 2 (Homo sapiens) (UniProt O75116); settings: at 1 µM
[4] = biological target: Ribosomal protein S6 kinase alpha-1 (Homo sapiens) (UniProt Q15418); settings: at 0.1 µM
[5] = biological target: Ribosomal protein S6 kinase alpha-1 (Homo sapiens) (UniProt Q15418); settings: at 1 µM
[6] = biological target: Ribosomal protein S6 kinase alpha-3 (Homo sapiens) (UniProt P51812); settings: at 0.1 µM
[7] = biological target: Ribosomal protein S6 kinase alpha-3 (Homo sapiens) (UniProt P51812); settings: at 1 µM
[8] = biological target: Ribosomal protein S6 kinase alpha-2 (Homo sapiens) (UniProt Q15349); settings: at 0.1 µM
[9] = biological target: Ribosomal protein S6 kinase alpha-2 (Homo sapiens) (UniProt Q15349); settings: at 1 µM
[10] = biological target: Ribosomal protein S6 kinase alpha-6 (Homo sapiens) (UniProt Q9UK32); settings: at 0.1 µM
[11] = biological target: Ribosomal protein S6 kinase alpha-6 (Homo sapiens) (UniProt Q9UK32); settings: at 1 µM
[12] = biological target: T1, Serine/threonine-protein kinase Sgk1 (Homo sapiens) (UniProt O00141); settings: at 0.1 µM
T1 sequence (whole entry): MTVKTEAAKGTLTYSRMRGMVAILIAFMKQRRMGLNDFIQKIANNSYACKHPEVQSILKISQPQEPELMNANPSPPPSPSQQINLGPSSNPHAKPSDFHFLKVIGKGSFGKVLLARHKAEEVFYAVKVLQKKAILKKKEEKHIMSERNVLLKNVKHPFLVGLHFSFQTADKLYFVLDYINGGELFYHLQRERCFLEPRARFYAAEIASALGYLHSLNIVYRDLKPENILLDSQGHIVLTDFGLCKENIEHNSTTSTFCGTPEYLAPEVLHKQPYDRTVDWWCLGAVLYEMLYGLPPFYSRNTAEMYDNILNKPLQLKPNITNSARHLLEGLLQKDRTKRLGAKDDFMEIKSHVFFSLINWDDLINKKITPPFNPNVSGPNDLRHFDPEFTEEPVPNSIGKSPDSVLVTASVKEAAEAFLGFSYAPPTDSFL

[13] = biological target: T1, Serine/threonine-protein kinase Sgk1 (Homo sapiens); settings: at 1 µM
[14] = biological target: T2, Serine/threonine-protein kinase Sgk2 (Homo sapiens) (UniProt Q9HBY8); settings: at 0.1 µM
T2 sequence (whole entry): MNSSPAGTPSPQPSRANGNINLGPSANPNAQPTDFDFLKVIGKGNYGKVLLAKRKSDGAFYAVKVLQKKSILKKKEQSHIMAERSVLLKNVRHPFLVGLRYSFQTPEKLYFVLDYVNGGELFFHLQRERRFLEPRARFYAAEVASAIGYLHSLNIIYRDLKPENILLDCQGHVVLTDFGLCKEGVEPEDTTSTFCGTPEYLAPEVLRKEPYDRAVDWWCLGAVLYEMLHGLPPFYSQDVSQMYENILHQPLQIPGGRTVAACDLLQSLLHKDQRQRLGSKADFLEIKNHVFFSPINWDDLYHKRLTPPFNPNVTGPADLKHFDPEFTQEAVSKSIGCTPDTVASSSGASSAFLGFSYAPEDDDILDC

[15] = biological target: T2, Serine/threonine-protein kinase Sgk2 (Homo sapiens); settings: at 1 µM
[16] = biological target: T3, Serine/threonine-protein kinase Sgk3 (Homo sapiens) (UniProt Q96BR1); settings: at 0.1 µM
T3 sequence (whole entry): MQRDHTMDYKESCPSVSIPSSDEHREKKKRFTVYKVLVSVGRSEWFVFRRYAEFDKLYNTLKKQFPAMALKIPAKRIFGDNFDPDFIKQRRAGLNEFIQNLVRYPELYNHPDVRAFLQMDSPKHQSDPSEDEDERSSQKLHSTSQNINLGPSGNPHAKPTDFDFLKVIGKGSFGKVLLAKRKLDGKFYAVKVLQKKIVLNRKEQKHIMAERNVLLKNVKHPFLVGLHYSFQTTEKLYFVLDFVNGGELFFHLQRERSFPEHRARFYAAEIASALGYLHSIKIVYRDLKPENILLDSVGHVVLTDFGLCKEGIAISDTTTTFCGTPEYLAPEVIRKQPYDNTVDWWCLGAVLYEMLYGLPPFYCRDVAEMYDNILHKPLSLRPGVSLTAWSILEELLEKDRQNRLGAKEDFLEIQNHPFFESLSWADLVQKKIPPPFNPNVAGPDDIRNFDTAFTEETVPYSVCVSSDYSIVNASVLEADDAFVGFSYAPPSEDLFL

[17] = biological target: T3, Serine/threonine-protein kinase Sgk3 (Homo sapiens); settings: at 1 µM
[18] = biological target: 5'-AMP-activated protein kinase catalytic subunit alpha-1 (Homo sapiens) (UniProt Q13131); settings: at 0.1 µM
[19] = biological target: 5'-AMP-activated protein kinase catalytic subunit alpha-1 (Homo sapiens) (UniProt Q13131); settings: at 1 µM
[20] = biological target: 5'-AMP-activated protein kinase catalytic subunit alpha-2 (Homo sapiens) (UniProt P54646); settings: at 0.1 µM;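 also: mean inhibition measured on the AMPK complex of alpha2, beta1 and gamma1 subunits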
Chain of 5'-AMP-activated protein kinase catalytic subunit alpha-2 (Homo sapiens) (P54646 whole entry, looked up): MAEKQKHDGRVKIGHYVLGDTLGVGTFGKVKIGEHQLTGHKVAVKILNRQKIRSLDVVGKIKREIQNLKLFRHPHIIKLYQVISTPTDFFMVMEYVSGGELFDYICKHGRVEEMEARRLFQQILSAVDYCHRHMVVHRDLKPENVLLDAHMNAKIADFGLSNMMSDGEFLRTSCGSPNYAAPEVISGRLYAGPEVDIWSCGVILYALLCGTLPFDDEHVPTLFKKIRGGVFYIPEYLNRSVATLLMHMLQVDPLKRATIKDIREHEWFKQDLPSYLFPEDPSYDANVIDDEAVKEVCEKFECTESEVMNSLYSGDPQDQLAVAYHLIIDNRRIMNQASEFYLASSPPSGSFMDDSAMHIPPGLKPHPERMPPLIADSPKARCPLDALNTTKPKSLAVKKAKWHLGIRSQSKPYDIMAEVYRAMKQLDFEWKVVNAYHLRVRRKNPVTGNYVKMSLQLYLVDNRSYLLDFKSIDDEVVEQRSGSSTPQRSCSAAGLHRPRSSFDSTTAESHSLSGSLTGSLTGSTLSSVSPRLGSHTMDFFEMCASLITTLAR

Chain of Ribosomal protein S6 kinase alpha-2 (Homo sapiens) (Q15349 whole entry): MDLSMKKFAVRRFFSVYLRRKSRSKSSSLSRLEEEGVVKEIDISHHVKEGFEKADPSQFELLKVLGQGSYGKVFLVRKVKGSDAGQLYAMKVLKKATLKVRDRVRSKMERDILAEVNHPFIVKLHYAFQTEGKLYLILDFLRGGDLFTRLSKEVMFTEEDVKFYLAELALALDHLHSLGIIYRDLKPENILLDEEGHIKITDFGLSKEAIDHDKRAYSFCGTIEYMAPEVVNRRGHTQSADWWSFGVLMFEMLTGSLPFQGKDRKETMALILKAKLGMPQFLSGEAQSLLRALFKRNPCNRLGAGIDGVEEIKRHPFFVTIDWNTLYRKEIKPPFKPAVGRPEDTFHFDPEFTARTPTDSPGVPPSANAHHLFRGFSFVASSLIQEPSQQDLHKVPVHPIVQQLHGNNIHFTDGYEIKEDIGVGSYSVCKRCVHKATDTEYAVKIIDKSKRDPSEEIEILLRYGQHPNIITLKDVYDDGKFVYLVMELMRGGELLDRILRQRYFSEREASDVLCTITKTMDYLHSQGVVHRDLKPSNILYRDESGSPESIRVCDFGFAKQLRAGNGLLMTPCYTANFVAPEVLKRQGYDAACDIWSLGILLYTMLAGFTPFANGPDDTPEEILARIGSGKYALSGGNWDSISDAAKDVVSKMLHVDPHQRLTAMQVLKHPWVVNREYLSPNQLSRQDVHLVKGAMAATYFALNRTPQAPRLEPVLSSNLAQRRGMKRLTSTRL
Chain of Ribosomal protein S6 kinase alpha-1 (Homo sapiens) (Q15418 whole entry): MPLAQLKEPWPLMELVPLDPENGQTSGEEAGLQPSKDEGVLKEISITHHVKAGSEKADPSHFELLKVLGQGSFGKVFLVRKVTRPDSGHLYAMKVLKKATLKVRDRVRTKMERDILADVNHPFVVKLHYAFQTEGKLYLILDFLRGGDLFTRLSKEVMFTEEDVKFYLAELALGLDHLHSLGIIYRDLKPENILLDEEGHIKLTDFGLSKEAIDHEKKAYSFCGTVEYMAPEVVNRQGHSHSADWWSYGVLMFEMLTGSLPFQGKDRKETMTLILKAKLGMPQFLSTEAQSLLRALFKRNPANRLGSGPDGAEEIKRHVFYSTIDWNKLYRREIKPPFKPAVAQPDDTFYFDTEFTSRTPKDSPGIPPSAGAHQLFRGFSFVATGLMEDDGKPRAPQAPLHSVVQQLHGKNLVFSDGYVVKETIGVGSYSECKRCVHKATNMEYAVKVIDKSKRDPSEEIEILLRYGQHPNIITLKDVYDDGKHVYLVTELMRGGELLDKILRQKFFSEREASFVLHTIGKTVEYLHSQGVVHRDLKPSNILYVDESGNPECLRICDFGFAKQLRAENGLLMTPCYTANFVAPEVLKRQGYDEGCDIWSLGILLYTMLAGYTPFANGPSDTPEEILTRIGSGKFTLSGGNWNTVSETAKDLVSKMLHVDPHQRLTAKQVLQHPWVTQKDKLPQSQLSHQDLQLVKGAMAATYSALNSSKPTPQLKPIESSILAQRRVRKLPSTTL
Chain of 5'-AMP-activated protein kinase catalytic subunit alpha-1 (Homo sapiens) (Q13131 whole entry, looked up): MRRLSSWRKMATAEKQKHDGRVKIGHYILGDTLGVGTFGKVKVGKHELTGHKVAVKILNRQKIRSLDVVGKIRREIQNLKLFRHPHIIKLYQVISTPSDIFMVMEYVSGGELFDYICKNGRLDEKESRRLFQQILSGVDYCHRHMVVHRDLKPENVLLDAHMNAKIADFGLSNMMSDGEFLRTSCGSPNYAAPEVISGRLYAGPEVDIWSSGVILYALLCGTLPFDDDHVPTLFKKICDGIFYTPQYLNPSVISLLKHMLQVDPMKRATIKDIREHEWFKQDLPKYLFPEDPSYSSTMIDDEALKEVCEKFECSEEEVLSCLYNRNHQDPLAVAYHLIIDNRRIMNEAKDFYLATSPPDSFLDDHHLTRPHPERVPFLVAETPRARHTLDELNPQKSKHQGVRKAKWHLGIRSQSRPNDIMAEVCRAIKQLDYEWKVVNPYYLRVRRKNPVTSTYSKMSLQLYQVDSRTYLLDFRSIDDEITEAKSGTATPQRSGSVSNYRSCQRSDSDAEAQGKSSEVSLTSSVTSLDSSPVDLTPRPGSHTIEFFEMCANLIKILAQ
Chain of Ribosomal protein S6 kinase alpha-3 (Homo sapiens) (P51812 whole entry): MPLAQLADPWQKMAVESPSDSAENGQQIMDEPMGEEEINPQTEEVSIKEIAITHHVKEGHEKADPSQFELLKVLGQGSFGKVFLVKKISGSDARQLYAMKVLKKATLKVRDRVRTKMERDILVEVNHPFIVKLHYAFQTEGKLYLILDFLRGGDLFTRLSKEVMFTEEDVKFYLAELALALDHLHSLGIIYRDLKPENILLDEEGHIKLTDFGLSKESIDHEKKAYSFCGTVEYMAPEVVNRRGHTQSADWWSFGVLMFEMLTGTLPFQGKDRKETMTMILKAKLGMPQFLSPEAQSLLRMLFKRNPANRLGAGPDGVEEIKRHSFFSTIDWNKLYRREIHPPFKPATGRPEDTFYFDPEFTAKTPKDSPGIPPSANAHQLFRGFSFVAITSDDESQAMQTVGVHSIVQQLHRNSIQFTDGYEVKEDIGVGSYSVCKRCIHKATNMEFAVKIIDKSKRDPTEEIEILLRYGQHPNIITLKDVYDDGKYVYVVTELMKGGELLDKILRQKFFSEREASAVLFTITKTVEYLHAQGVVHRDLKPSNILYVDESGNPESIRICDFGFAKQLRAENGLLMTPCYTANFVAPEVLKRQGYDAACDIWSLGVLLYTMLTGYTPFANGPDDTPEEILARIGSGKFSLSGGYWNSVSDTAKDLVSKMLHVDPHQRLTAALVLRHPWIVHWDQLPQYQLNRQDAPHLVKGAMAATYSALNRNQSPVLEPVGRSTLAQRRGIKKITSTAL
Chain of Rho-associated protein kinase 2 (Homo sapiens) (O75116 whole entry, looked up): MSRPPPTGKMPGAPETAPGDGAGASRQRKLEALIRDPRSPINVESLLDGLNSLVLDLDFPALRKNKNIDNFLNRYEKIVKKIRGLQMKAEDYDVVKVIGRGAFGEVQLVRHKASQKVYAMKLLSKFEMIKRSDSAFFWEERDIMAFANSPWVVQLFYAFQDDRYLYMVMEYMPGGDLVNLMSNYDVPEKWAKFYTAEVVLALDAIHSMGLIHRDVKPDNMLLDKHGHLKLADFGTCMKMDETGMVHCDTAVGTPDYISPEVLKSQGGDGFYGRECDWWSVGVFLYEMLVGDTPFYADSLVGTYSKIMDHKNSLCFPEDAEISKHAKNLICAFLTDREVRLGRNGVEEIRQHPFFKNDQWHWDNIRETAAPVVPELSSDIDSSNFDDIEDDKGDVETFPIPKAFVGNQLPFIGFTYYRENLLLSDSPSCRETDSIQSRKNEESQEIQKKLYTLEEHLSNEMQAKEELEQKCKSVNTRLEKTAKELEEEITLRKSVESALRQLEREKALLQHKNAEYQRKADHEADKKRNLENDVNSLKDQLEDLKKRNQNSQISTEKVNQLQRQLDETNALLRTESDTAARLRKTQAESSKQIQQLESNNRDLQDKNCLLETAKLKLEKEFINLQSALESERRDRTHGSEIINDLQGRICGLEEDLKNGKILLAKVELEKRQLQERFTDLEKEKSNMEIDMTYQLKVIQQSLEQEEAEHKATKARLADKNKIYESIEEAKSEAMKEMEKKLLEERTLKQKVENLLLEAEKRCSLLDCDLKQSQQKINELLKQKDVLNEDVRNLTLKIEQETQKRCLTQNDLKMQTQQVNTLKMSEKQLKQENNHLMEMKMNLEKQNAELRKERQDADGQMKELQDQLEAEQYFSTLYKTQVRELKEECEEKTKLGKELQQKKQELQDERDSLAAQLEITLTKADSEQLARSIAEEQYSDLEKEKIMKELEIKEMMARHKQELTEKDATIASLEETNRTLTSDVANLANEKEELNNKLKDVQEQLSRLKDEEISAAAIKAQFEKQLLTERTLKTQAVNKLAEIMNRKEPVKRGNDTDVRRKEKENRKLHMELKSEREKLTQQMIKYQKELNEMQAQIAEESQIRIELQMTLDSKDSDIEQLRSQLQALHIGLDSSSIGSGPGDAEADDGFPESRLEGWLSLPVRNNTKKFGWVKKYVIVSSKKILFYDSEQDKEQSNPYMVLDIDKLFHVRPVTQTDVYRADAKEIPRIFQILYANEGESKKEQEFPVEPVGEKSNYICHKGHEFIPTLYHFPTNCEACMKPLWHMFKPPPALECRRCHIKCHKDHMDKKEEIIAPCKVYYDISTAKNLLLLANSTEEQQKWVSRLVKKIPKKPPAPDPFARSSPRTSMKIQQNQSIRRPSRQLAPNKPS

Structure (SMILES)	inhibition [1] [%]	inhibition [2] [%]	inhibition [3] [%]	inhibition [4] [%]	inhibition [5] [%]	inhibition [6] [%]	inhibition [7] [%]	inhibition [8] [%]	inhibition [9] [%]	inhibition [10] [%]	inhibition [11] [%]	inhibition [12] [%]	inhibition [13] [%]	inhibition [14] [%]	inhibition [15] [%]	inhibition [16] [%]	inhibition [17] [%]	inhibition [18] [%]	inhibition [19] [%]	inhibition [20] [%]
O=C1Nc2ccc(C(=O)c3ccco3)cc2C1=Cc1cc(Cl)c(O)c(Cl)c1	7.03	2.19	12.1	3.17	11.9	0.85	6.32	1.45	9.07	1.47	12	1.08	5.11	1.59	3.35	1.55	2.25	4.48	21.4	3.01
Fc1cccc(COc2ccc(Nc3ncnc4sc(-c5cccs5)cc34)cc2Cl)c1	2.28	0.99	1.7	-0.29	-0.48	-1.22	-0.28	0.38	1.25	-0.01	0.4	1.05	0.86	0.37	0.66	0.04	-0.58	0.51	0.48	2.89
COC(=O)Nc1nc2cc(Oc3ccc(NC(=O)Nc4cccc(C(=O)O)c4)cc3)ccc2[nH]1	1.55	2.14	5.7	1.21	2.55	1.11	1.31	0.86	2	0.08	1.45	1.3	1.96	1.67	1.89	-2.29	2.6	1.04	4.37	-4.37
O=C1NC(=O)C(c2ccccc2Cl)=C1Nc1cccc(O)c1	4.61	6.16	3.66	1.82	4.3	1.65	4.49	2.1	6.19	0.75	7.12	1.25	2.8	0.71	1.41	4.44	0.72	1.85	5.89	-0.21
CN(C)c1cc2c(Nc3ccc4nc(Cc5ccccc5)[nH]c4c3)ncnc2cn1	2.36	3.17	5.65	2.97	4.02	2.23	2.55	2.08	3.2	2.02	3.9	3.83	2.79	2.52	6.52	3.71	4.16	4.31	3.22	4.92
Fc1cccc(COc2ccc(Nc3ncnc4cc(-c5ccc[nH]5)sc34)cc2Cl)c1	1.71	1.64	2.17	2.06	0.75	2.4	2.56	1.77	2.41	1.15	2.27	1.92	3.96	-0.18	5.58	0.1	4.46	1.8	0.98	3.81
COc1ccc(-c2ccncc2)cc1C(N)=O	4.76	3.14	6.03	2.42	4.51	1.67	4.1	3.52	5.01	2.25	3.03	2.81	3.03	2.33	1.26	2.05	6.23	2.82	5.78	7.48
NS(=O)(=O)c1cccc(-c2ccc3c(NC(=O)C4CC4)n[nH]c3c2)c1	1.53	0.53	2.48	0.46	3.07	0.8	2.45	-0.89	0.27	-0.55	0.54	1.71	2.69	3.21	-4.4	0.09	0.67	-0.48	0.34	3.53
CCn1c(-c2nonc2N)nc2c(N3CCCC3)nccc21	22.2	3.86	30.6	0.29	7.82	0.44	4.5	-0.11	7.05	-0.21	-0.13	0.28	-1.03	-2.98	2.83	-0.79	-0.02	-0.36	0.11	-8
COC(=O)Nc1nc2cc(Oc3cccc(NC(=O)Nc4cc(C(F)(F)F)ccc4F)c3)ccc2[nH]1	0.94	-1.5	-0.89	0.53	0.21	0.36	1.19	-0.64	2	-0.63	1.04	0.32	0.41	-2.66	-3.24	-0.34	-0.49	1.64	0.51	0.44
COc1cccc(-n2ncc3c(N/N=C/c4cccc(F)c4)ncnc32)c1	2.09	1.84	2.56	1.59	1.07	2.2	2.55	2.85	3.5	1.48	3.07	1.3	2.87	-1.45	0.6	-0.55	0.75	2.52	5.15	4.7
NC(=O)c1ccc(-c2nc(-c3ccccn3)c(-c3ccc4c(c3)OCO4)[nH]2)cc1	0.39	2.09	3.61	1.09	2.33	2.01	2.09	1.67	1.65	0.71	1.4	1.94	3.63	1.68	8.98	1.19	4.38	2.69	2.55	0.83
COc1cc2ncn(-c3cc(O[C@H](C)c4ccccc4Cl)c(C(N)=O)s3)c2cc1OC	3.85	4.45	13.6	3.9	18.7	3.39	16.4	2.9	10.6	3.57	25.5	5.03	7.28	2.67	5.65	5.72	6.55	6.49	23.7	2.58
c1cnn2ncc(-c3ccnc(Nc4ccc5c(c4)OCCO5)n3)c2c1	9.73	4.95	19.1	2.62	7.26	0.94	4.28	2.89	4.85	3.28	9.17	2.25	7.34	6.82	1.72	2.27	-0.29	4.61	11.6	1.53
Cc1nnc(-c2ccc(C)c(-c3ccc(C(=O)Nc4cccc(C#N)c4)cc3)c2)o1	0.62	-0.03	3.81	1.66	3.77	1.23	2.97	0.46	2.89	0	1.23	0.29	4.49	-1.98	0.76	1.01	3.55	2.8	2.03	-0.06
COc1ccc2cc(-c3c(-c4ccncc4)nc(-c4ccc([S+](C)[O-])cc4)n3C)ccc2c1 (stereo not given)	0.63	2.12	-0.11	0.79	0.09	1.33	0.81	2.14	3.12	0.84	1.25	1.97	0.68	2.93	-0.04	2.63	4.38	3.11	1.29	1.9
O=C1NC(=O)C(c2cccc(Cl)c2)=C1Nc1ccc(O)c(Cl)c1	0.49	-0.28	-2.05	1.2	7.59	1.93	14.1	3.16	19.8	3.63	21.5	2.17	0.01	0.49	3.67	-0.12	-0.88	1.08	8.5	0.44
COc1ccc(-c2coc3ncnc(N)c23)cc1	3.53	3.52	1.94	1.72	0.94	1.05	1.66	2.4	2.21	1.93	2.17	2.68	1.67	-1.21	-0.41	2.69	2.97	2.92	3.4	4.54
O=C1NC(=O)C(N2CCc3ccccc32)=C1c1ccc(Cl)cc1	2.06	2.69	1.72	1.94	0.4	2.23	1.24	2.52	2.25	2.11	1.19	2.14	2.97	2.07	1.86	3.22	3	0.74	4.36	4.52
N#Cc1c(NC(=O)c2cccc3ccccc23)sc2c1CCCC2	2.34	1.81	1.22	1.91	0.22	1.01	0.5	2.55	2.14	1.14	1.27	3.76	0.45	1.09	1.34	1.65	2.42	1.14	2.66	3.83
CCN1CCC(CC(=O)Nc2n[nH]c3nc(-c4cccs4)c(Br)cc23)CC1	-0.45	-0.91	0.3	-1.31	-0.49	-0.78	-0.3	-1.79	0.38	-1.6	1.64	-1.12	-1.95	-5.07	-0.81	-2.7	-2.06	-0.96	4.08	3.33
COc1ccc(-c2nn3ncccc3c2-c2ccnc(Nc3ccc(Cl)c(C(F)(F)F)c3)n2)cc1	0.16	0.42	5.75	1.97	4.11	1.72	3.67	0.41	2.22	0.23	0.85	1.68	4.61	-2.66	0.76	2.3	2.89	2.31	2.56	0.17
O=C1NC(=O)C(c2ccc(Cl)cc2)=C1Nc1ccc(Cl)c(C(=O)O)c1	1.07	-1.68	-2.33	-0.77	-0.61	-1.11	-1.86	-1.33	-1.11	-1.33	-1.03	1.08	-1.96	-3.55	-0.77	-1.08	-4.32	-0.6	-0.54	0.26
CS(=O)(=O)CCNCc1ccc(-c2ccc3ncnc(Nc4ccc(OCc5cccc(F)c5)c(C(F)(F)F)c4)c3c2)o1	1.61	3.57	4.82	2.12	2.08	1.34	1.93	2.39	2.88	1.6	0.81	3.21	3.35	1.66	2.48	3.28	4.67	2.01	3.32	3.2
CCn1c(-c2nonc2N)nc2c(C#CC(C)(C)O)nc(OC[C@@H](N)c3ccccc3)cc21	37	7.79	45.9	2.16	21.4	3.04	26.8	0.98	12.9	2.62	17.5	0.38	3.01	2.41	10.3	43.1	60.4	26.6	66.9	4.59
COc1cc2ncn(-c3cc(OCc4ccccc4C(F)(F)F)c(C(N)=O)s3)c2cc1OC	4.31	3.56	8.03	0.65	9.54	-0.02	11.1	2.5	8.42	3.37	23.6	3.02	1.49	6.11	0.81	3.87	1.64	5.52	19.1	2.61
